# Assay results from PubChem BioAssay (NCATS).
# Results filed as inconclusive are left out. A call without a number means that no potency is given here. A number with no mark means an inactive call. The source made the active and inactive calls. Calls follow the shape of the dose curve; as a rule, active = well fitted curve in the direction sought with a large enough effect; inconclusive = small, poorly fitted or top-dose-only effect, or another doubt; inactive = no such curve, though single readings can be large; an effect the other way counts as inactive or inconclusive.
# Key:
# [1] = BET inhibitor-based combinations targeting novel dependencies in MECOM-rearranged (r) AML: MV-4-11 cell line (AID 2202233); also: nearly all actives have a fitted effect of over 45% in size
# How it was run: (§1)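 Each compound is tested in an 11-point concentration series against 500 seeded cells/well for 48 hr. The luminescent viability signal is normalized to DMSO and blank wells, then reduced to AUC and a cell-line-centred Z-AUC.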
# [2] = BET inhibitor-based combinations targeting novel dependencies in MECOM-rearranged (r) AML: UCSD-AML1 cell line (AID 2202235); also: nearly all actives have a fitted effect of over 40% in size
# How it was run: as §1
# [3] = BET inhibitor-based combinations targeting novel dependencies in MECOM-rearranged (r) AML: AML-191 cell line (AID 2202236; also: nearly all actives have a fitted effect of over 35% in size)
# How it was run: (§2)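 A 48 hr incubation preceded viability reading by CellTiter-Glo, with 15 min room-temperature development. Dose series had 11 points; normalization used DMSO and empty wells; AUC was computed and mean-centered per line as Z-AUC.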
# [4] = BET inhibitor-based combinations targeting novel dependencies in MECOM-rearranged (r) AML: AML-194 cell line (AID 2202237; also: nearly all actives have a fitted effect of over 40% in size)
# How it was run: as §2
# [5] = BET inhibitor-based combinations targeting novel dependencies in MECOM-rearranged (r) AML: SET-2 cell line (AID 2202231); conditions: SET-2 AML cells viability, CellTiter-Glo luminescence, 48 h; viability: active compounds read low, concentration not given here; also: nearly all actives have a fitted effect of over 35% in size
# How it was run: as §2
# [6] = BET inhibitor-based combinations targeting novel dependencies in MECOM-rearranged (r) AML: HNT-34 cell line (AID 2202234); also: nearly all actives have a fitted effect of over 35% in size
# How it was run: as §1
# [7] = BET inhibitor-based combinations targeting novel dependencies in MECOM-rearranged (r) AML: OCI-AML3 cell line (AID 2202232); conditions: Potency: OCI-AML3 viability; also: nearly all actives have a fitted effect of over 35% in size
# How it was run: as §2
# Potency is read from the fitted curve at half-maximal effect.
Compound,Potency [1],Potency [2],Potency [3],Potency [4],viability [5] [%],Potency [6],Potency [7],Potency [5]
C[C@@H]1O[C@@H](O[C@@H]2C=C3CC[C@@H]4[C@H](CC[C@]5(C)[C@@H](c6ccc(=O)oc6)CC[C@]45O)[C@@]3(C)CC2)[C@H](O)[C@H](O)[C@H]1O,29.5 nM (active),18.6 nM (active),18.6 nM (active),14.8 nM (active),–,–,–,–
CC1(C)CC(O)CC(C)(C)N1O,–,inactive,inactive,inactive,115,inactive,–,–
CO/C1=C/C(C)=C\[C@@H](C)[C@@H](O)[C@@H](C)C/C(C)=C\C=C/[C@H](OC)[C@@H]([C@@H](C)[C@@H](O)[C@H](C)[C@@]2(O)C[C@@H](O)[C@H](C)[C@@H](C(C)C)O2)OC1=O,–,inactive,–,–,–,87.9 nM (active),124 nM (active),–
COc1cc(C)[nH]c(=O)c1CNC(=O)c1c(C)n([C@H](C)C2CCN(CC(F)(F)F)CC2)c2ccccc12,inactive,–,inactive,inactive,–,inactive,–,–
C/C=C(\C)C(=O)N[C@@H](c1ccccc1)[C@@H](O)C(=O)O[C@H]1C[C@@]2(O)[C@@H](OC(=O)c3ccccc3)[C@@H]3[C@]4(OC(C)=O)CO[C@@H]4C[C@H](O)[C@@]3(C)C(=O)[C@H](OC(C)=O)C(=C1C)C2(C)C,26.3 nM (active),16.6 nM (active),46.8 nM (active),74.2 nM (active),–,–,13.2 nM (active),–
C[C@@]12OC(=O)[C@]1([C@@H](O)[C@@H]1C=CCCC1)NC(=O)[C@@H]2CCCl,23.5 nM (active),33.2 nM (active),26.3 nM (active),–,–,37.2 nM (active),20.9 nM (active),–
CC(C)CC(N(C)C)C1(c2ccc(Cl)cc2)CCC1 (stereo unspecified),inactive,–,–,–,99.9,inactive,–,–
COC12C(COC(N)=O)C3=C(C(=O)C(C)=C(N)C3=O)N1CC1C2N1C (stereo unspecified),inactive,–,inactive,inactive,107,inactive,–,–
CN(C)[C@@H]1C(=O)C(C(N)=O)=C(O)[C@@]2(O)C(=O)C3=C(O)c4c(O)cccc4[C@@](C)(O)[C@H]3[C@H](O)[C@@H]12,inactive,–,inactive,inactive,–,inactive,inactive,–
CN(C)NC(=O)CCC(=O)O,inactive,–,inactive,inactive,–,–,inactive,–
C[C@@H]1CC[C@@]2(OC1)O[C@H]1C[C@H]3[C@@H]4CC=C5C[C@@H](O[C@@H]6O[C@H](CO)[C@@H](O[C@@H]7O[C@@H](C)[C@H](O)[C@@H](O)[C@H]7O)[C@H](O)[C@H]6O[C@@H]6O[C@@H](C)[C@H](O)[C@@H](O)[C@H]6O)CC[C@]5(C)[C@H]4CC[C@]3(C)[C@H]1[C@@H]2C,5900 nM (active),8330 nM (active),5250 nM (active),8330 nM (active),–,5250 nM (active),–,–
O=P1(NCCCl)OCCCN1CCCl (stereo unspecified),–,inactive,inactive,–,115,inactive,–,–
O=C(NCCCNc1nc(Nc2ccc(N3CCOCC3)cc2)ncc1C1CC1)C1CCC1,372 nM (active),9340 nM (active),–,–,–,13200 nM (active),–,–
CCOP(=O)(OCC)C(C)NC(=O)N(CCCl)N=O (stereo unspecified),–,–,inactive,inactive,–,inactive,inactive,–
CO[C@H]1CCC(O[C@H]2C[C@H]([C@]3(C)CC[C@]4(C[C@H](O)[C@@H](C)[C@@H]([C@@H](C)/C=C(\C)C(=O)[C@H](C)C[C@H](C)C(=O)O)O4)O3)O[C@]3(O[C@@H]([C@H]4O[C@@](O)(CO)[C@H](C)C[C@@H]4C)C[C@@H]3C)[C@@H]2C)O[C@@H]1C (stereo partly specified),–,2630 nM (active),1660 nM (active),263 nM (active),–,148 nM (active),235 nM (active),–
CCCCCCC(C)(C)c1cc(O)c2c(c1)OC(C)(C)C1CC=C(CO)C[C@H]21 (stereo partly specified),29500 nM (active),–,18600 nM (active),23500 nM (active),–,–,–,23500 nM (active)
CN1C(=O)[C@@H](NC(=O)[C@H](CCC(F)(F)F)[C@H](CCC(F)(F)F)C(N)=O)N=C(c2ccccc2)c2ccccc21,inactive,inactive,inactive,–,–,inactive,inactive,–
N[C@@H]1C[C@H]1c1ccccc1,–,–,–,inactive,–,–,–,–
COc1cc(C(=O)N2CC[C@@H](O)[C@@H](N)C2)cc2nc(-c3cc4ccccc4n3CC3CC3)n(C)c12,–,inactive,inactive,inactive,103,inactive,–,–
N[C@@H](Cc1ccc(N(CCCl)CCCl)cc1)C(=O)O,–,2950 nM (active),–,2950 nM (active),–,–,–,–
